The supplement of paper PMC4371806
Over roughly 1,600 compounds, “plate-normalized OD600 growth (mean of duplicates)” has its median near 0.31; the lowest 2% begin near 0.23. Many of the other results were omitted from the sample, so the lowest values are more common in it than they were.

Test system: Escherichia coli BW25113
Experiment: plate-normalized OD600 growth (mean of duplicates) (OD600 (normalized)); higher = more growth (less inhibition)
Conditions: 10 µM
Protocol: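 E. coli BW25113 in LB (100 µl, 96-well, no shaking) was exposed to 10 µM of each compound (here the ChemBridge subset of a ~30,000-member library) and grown at 37°C for 24 h or 15°C for 48 h, in duplicate. Growth was read as OD600 and the duplicate ODs were normalized across screening plates to correct plate-to-plate variation.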

Row | Compound | plate-normalized OD600 growth (temperature: 15°C, 48 h) | plate-normalized OD600 growth (temperature: 37°C, 24 h)
1 | OCCN1CCN(Cc2ccc(F)c(F)c2)CC1 | 0.247 | 0.612
2 | CCC(N)C(=O)c1ccc(Br)cc1 (stereo not given) | 0.219 | 0.624
3 | Fc1ccc(N2CCN(CCc3ccccc3)CC2)cc1 | 0.24 | 0.615
4 | CN1C(=O)N(C)C(=O)C(CCc2ccncc2)(CCc2ccncc2)C1=O | 0.266 | 0.631
5 | Cc1ccc2c(c1)C1CN(C)CCC1N2 (stereo not given) | 0.227 | 0.61
6 | Cc1cccc(C)c1-n1nnnc1C1(Nc2cccc(O)c2)CCCCC1 | 0.252 | 0.643
7 | COc1cc(CN2C[C@@H]3C[C@@H](C2)c2cccc(=O)n2C3)cc(I)c1O | 0.263 | 0.634
8 | COc1cccc(CN2CCN(c3cccc(Cl)c3)CC2)c1 | 0.26 | 0.623
9 | COC1CCCCC1NC1CCCCC1 (stereo not given) | 0.234 | 0.614
10 | COc1ccc(CN2C(=O)CC(=O)NC2=O)cc1 | 0.265 | 0.633
11 | COc1cccc(CN2CCN(c3ccccc3)CC2)c1 | 0.252 | 0.608
12 | CCN1CCN(Cc2ccc(OC)c(C)c2)CC1 | 0.261 | 0.606
13 | Nc1ccc(Oc2ccc(N)cc2)cc1 | 0.168 | 0.608
14 | COc1ccccc1N1CCN(Cc2ccc(N(C)C)cc2)CC1 | 0.234 | 0.615
15 | Cc1ccc(-c2nc3ccccc3c(=O)n2-c2cccc(O)c2)cc1 | 0.247 | 0.61
16 | CCOc1cc(/C=C/[N+](=O)[O-])ccc1O | 0.209 | 0.585
17 | Clc1cccc(N2CCN(Cc3ccc4c(c3)OCO4)CC2)c1 | 0.275 | 0.647
18 | CN1C(=O)C(C2(C#N)CCCCC2)C(=O)N(C)C1=O | 0.264 | 0.635
19 | Oc1cccc(CN2CCN(c3ccc(F)cc3)CC2)c1 | 0.222 | 0.646
20 | Cc1cccc(CN2CCN(c3ccccc3)CC2)c1 | 0.223 | 0.663
21 | O=c1cccc2n1C[C@H]1C[C@H]2CN(Cc2c(Cl)cccc2Cl)C1 | 0.284 | 0.625
22 | COc1ccc(Br)cc1CN1CCN(C)CC1 | 0.26 | 0.617
23 | Cc1ccccc1-n1c(/C=C/c2ccccc2[N+](=O)[O-])nc2ccccc2c1=O | 0.239 | 0.651
24 | Cc1[nH]c2ccccc2c1CCCNC1CCCCC1 | 0.264 | 0.644
25 | COc1cc(Cc2ccc(N)c(OC)c2)ccc1N | 0.255 | 0.625
26 | Oc1cccc(CN2CCN(c3ccccc3Cl)CC2)c1 | 0.26 | 0.611
27 | O=c1cccc2n1C[C@H]1C[C@H]2CN(Cc2cccc(Cl)c2Cl)C1 | 0.28 | 0.659
28 | Cc1ccccc1CN1CCN(c2ccc([N+](=O)[O-])cc2)CC1 | 0.23 | 0.605
29 | Fc1ccc(CN2CCN(c3cccc(Cl)c3)CC2)c(F)c1 | 0.253 | 0.623
30 | COc1ccc(N2CCN(Cc3ccc(N(C)C)cc3)CC2)cc1 | 0.271 | 0.65
